# Counter-ions that a name gives are not always drawn. ± gives the standard deviation of the averaged measurements. Over roughly 2,600 compounds, “MBP+ mature oligodendrocyte number relative to DMSO vehicle control” has its median near -0.34; the highest 2% begin near 13. This excerpt belongs to a sample that is enriched for the highest values.
# System: jimpy (Plp1 jimpy) mouse iPSC-derived oligodendrocyte progenitor cells
# Experiment: MBP+ mature oligodendrocyte number relative to DMSO vehicle control (SDs above negative control mean); higher = more surviving jimpy oligodendrocytes (rescue)
# Conditions: 10 µM; 3 days
# Protocol: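 Primary phenotypic screen of >3,000 bioactive compounds (Selleck L1700 and Sigma LO1280 libraries) at a single dose of 10 µM. Compounds were added to jimpy (Plp1 mutant) mouse iPSC-derived OPCs at the start of thyroid hormone-induced oligodendrocyte differentiation, one well per compound in 384-well plates. After 3 days cells were stained for MBP, Sox10 and DAPI and imaged with an Operetta system. MBP+ oligodendrocyte number and total cell number were expressed as the number of SDs above the mean of the DMSO negative control on the same plate (n=16 control wells per plate). Hits were defined as >=4 SD for oligodendrocytes and >=2 SD for total cells.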
row,Compound,MBP+ mature oligodendrocyte number
1,CCN(CC)CCNC(=O)c1ccc(NS(C)(=O)=O)cc1 [Sematilide monohydrochloride monohydrate],-0.439
2,O=C(NCc1ccccc1)c1csc(Nc2ccncn2)n1 [Thiazovivin],-3.47
3,CCCCNc1ncc(-c2ccc(CN3CCOCC3)cn2)c(NC2CCC(O)CC2)n1 (centres undefined),-4.15
4,O=C1c2ccccc2C(=O)c2c(NCCc3ccc(O)cc3)ccc(NCCc3ccc(O)cc3)c21,-4.41
5,Cc1ccc(C(=O)Cn2c3c(sc2=N)CCCC3)cc1 [Pifithrin-? (PFT?)],17
6,Cc1ccc(C(=O)C(C)CN2CCCCC2)cc1 (centres undefined) [Tolperisone HCl],5.05
7,S=c1[nH]c(-c2ccccc2)cn1-c1ccccc1,2.54
8,CN(C)c1ccc(/C=C2/C(=O)Nc3ccccc32)cc1,0.789
9,O=c1cc(-c2ccccc2)oc2cc(O)cc(O)c12 [Chrysin],4.59
10,COc1cc(N)c(Cl)cc1C(=O)OCCN1CCCCC1,-3.81
11,CCOc1cc(N)c(Cl)cc1C(=O)NCC1CN(Cc2ccc(F)cc2)CCO1 (centres undefined) [Mosapride Citrate],23
12,CCN(CC)CCNC(=O)c1cc(Cl)c(N)cc1OC [Metoclopramide hydrochloride],0.304
13,C[C@H]1O[C@@H](Oc2c(-c3cc(O)c(O)c(O)c3)oc3cc(O)cc(O)c3c2=O)[C@@H](O)[C@@H](O)[C@@H]1O [Myricitrin],0.507
14,Nc1ccc(-c2ccc3ccccc3n2)cc1 [BF-170 hydrochloride],0.146
15,O=C(/C=C/c1ccc(O)c(O)c1)c1ccc(O)cc1O [Butein],-4.58
16,O=C(Cc1ccc(-c2ccc(OCCN3CCOCC3)cc2)cn1)NCc1ccccc1,-5.77
17,CCCCOc1ccc(OCCCN2CCOCC2)cc1 [Pramoxine HCl],14.3
18,CCCCOc1ccc(C(=O)CCN2CCCCC2)cc1 [Dyclonine HCl],-1.91
19,CC[C@@H]1C(=O)N(C)c2cnc(Nc3ccc(C(=O)N[C@H]4CC[C@H](N5CCN(CC6CC6)CC5)CC4)cc3OC)nc2N1C(C)C [Volasertib (BI 6727)],< -4.81
20,Cc1c(OCC(F)(F)F)ccnc1C[S@@+]([O-])c1nc2ccccc2[nH]1 [Dexlansoprazole],17.2
21,COCCCOc1ccnc(C[S+]([O-])c2nc3ccccc3[nH]2)c1C (centres undefined) [Rabeprazole sodium],1.61
22,Cc1c(OCC(F)(F)F)ccnc1C[S+]([O-])c1nc2ccccc2[nH]1 (centres undefined) [Lansoprazole],7.5 ± 4.5
23,O=C(NCCCNc1nc(Nc2cccc(NC(=O)N3CCCC3)c2)ncc1I)c1cccs1,-6.61
24,NCCCCC(=O)O [5-Aminovaleric acid hydrochloride],-1.14
25,O=C(Nc1cccc2cccnc12)c1ccc(N2C(=O)[C@@H]3[C@H](C2=O)[C@@H]2C=C[C@H]3C2)cc1 [IWR-1-endo],-3.56
26,O=C(/C=C/c1ccccc1)NC(NC(=S)Nc1cccc2cccnc12)C(Cl)(Cl)Cl (centres undefined) [Salubrinal],19
27,O=C(C=Cc1ccccc1)NC(NC(=S)Nc1ccc(Cl)cc1)C(Cl)(Cl)Cl (centres undefined),-0.386

row,Compound,MBP+ mature oligodendrocyte number
1,N=C(N)Nc1ccc(C(=O)Oc2ccc3cc(C(=N)N)ccc3c2)cc1 [Nafamostat Mesylate],-3.03
2,NC1CONC1=O (racemic) [DL-Cycloserine],0.353
3,Cn1ccc2cc3c(cc21)CCN3C(=O)Nc1cccnc1,0.574
4,O=C(Nc1ccccc1Br)N[C@@H]1CCN(c2ccc(C(F)(F)F)cn2)C1,1.22
5,O=C(Nc1cccnc1)N1CCC(Cc2cccc(Oc3ccc(C(F)(F)F)cn3)c2)CC1,19.5
6,O=C(Nc1cccnc1)N1CCC(Cc2cccc(Oc3ccc(C(F)(F)F)cn3)c2)CC1 [PF 3845 hydrate],10.1
7,Nc1nccc(Oc2ccc(NC(=O)c3c[nH]cc(-c4ccc(F)cc4)c3=O)cc2F)c1Cl,7.17
8,C[C@@H](O[C@H]1OCCN(Cc2nn(P(=O)(O)O)c(=O)[nH]2)[C@H]1c1ccc(F)cc1)c1cc(C(F)(F)F)cc(C(F)(F)F)c1 [Fosaprepitant dimeglumine salt],-2.44
9,CN1CC(=O)N=C1NC(=O)Nc1cccc(Cl)c1 [Fenobam],-0.794
10,Nc1nc2c(c(=O)[nH]1)C[C@@H](CCc1ccc(C(=O)N[C@@H](CCC(=O)O)C(=O)O)cc1)CN2 [Lometrexol hydrate],0.225
11,CCn1cc(-c2ccnc3[nH]c(-c4cccc(CN(C)C)c4)cc23)c(-c2ccc(NC(=O)N(C)C)cc2)n1,-5.93
12,CN(C)C(=O)c1ccc(S(=O)(=O)c2ccc(NC(=O)[C@@](C)(O)C(F)(F)F)c(Cl)c2)cc1,19.5
13,C[C@H](Oc1cc(-c2cnn(C3CCNCC3)c2)cnc1N)c1c(Cl)ccc(F)c1Cl [(S)-crizotinib],-4.58
14,Cc1ccc(Nc2c(F)cccc2Cl)c(CC(=O)O)c1 [Lumiracoxib],0.263
15,COC(=O)[C@H](c1ccccc1Cl)N1CCc2sccc2C1 [Clopidogrel],1.42
16,CN1CCC(=C2c3ccccc3CCc3sccc32)CC1 [Pizotifen Malate],-6.09
17,Clc1ccccc1CN1CCc2sccc2C1 [Ticlopidine HCl],18.4
18,COC(=O)C1=C(C)NC(C)=C(C(=O)OC)C1c1cccc(NC(=O)NCCCN2CCC(c3cccc(OC)c3)CC2)c1,< -3.85
19,CCc1nc(N)nc(N)c1-c1ccc(Cl)cc1 [Pyrimethamine],49
20,C[n+]1cccc(C(N)=O)c1 [1-Methylnicotinamide chloride],-0.176
21,N#CC[C@H](C1CCCC1)n1cc(-c2ncnc3[nH]ccc23)cn1,2.47
22,c1ccc(-c2[nH]ncc2-c2ccnc3ccccc23)nc1,-2.12
23,CCCC(C(=O)OCCN(CC)CC)(c1ccccc1)c1ccccc1 [SKF-525A hydrochloride],-3.42
24,CCN(CC)CC#CCOC(=O)C(O)(c1ccccc1)C1CCCCC1 (centres undefined) [Oxybutynin chloride],29.7
25,CCN(CC)CC#CCOC(=O)C(O)(c1ccccc1)C1CCCCC1 (centres undefined) [Oxybutynin Chloride],13.5
26,CCN(CC)CCOC(=O)C(c1ccccc1)c1ccccc1 [Adiphenine HCl],0.0731
27,Cc1cc2nc(NCCCO)n(CC(=O)c3cc(C(C)(C)C)c(O)c(C(C)(C)C)c3)c2cc1C,-4
